RE007 growth inh: less growth of the S. pombe RE007 Vpr strain | 360,000 compounds, 0.21% hits | Potency, µM (doses to about 92.2 µM), actives largely listed as inhibitors | S. pombe RE007 Vpr strain, BacTiter-Glo ATP luminescence, 24 h | AID 651644; active means well fitted falling curve with a large enough effect; inconclusive means small, poorly fitted or top-dose-only effect; inactive means no such curve, though single readings can be large or run the other way; further: nearly all actives have a fitted effect of over 50% in size
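Fission yeast strain RE007, carrying one chromosomally integrated HIV-1 vpr copy, was seeded at OD 0.01 in PMG+AL medium with 23 nL pinned compound. After 24 h at 30 °C and 99% humidity, viability was read by BacTiter-Glo luminescence.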
TbPYK inhibitor: inhibitors of Trypanosoma brucei pyruvate kinase; TbPYK enzyme, Kinase-Glo Plus ATP luminescence, 45 min; 410,000 compounds, 0.12% hits; Potency, µM (series often up to 76.8 µM), usual class: inhibitors; Q57TT1; further: nearly all actives have a fitted effect of over 50% in size
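T. brucei PYK with substrate was exposed to pin-transferred compounds across a concentration series, then started with 130 uM ADP (final). After 45 min at room temperature, Kinase-Glo Plus luminescence was read, normalized and curve-fitted.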
LmPK inh: LmPK (Leishmania mexicana) enzyme inhibition. AID 1721. Potency, µM (top dose mostly 57.5 µM), usual class: inhibitors. purified LmPK, Kinase-Glo ATP luminescence, 1 h. Q27686. 290,000 compounds, 0.37% hits
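0.1 nM LmPK, 0.5 mM PEP, 0.1 mM ADP; 50 mM imidazole pH 7.2, 7 mM MgCl2, 50 mM KCl; 1 h RT. Kinase-Glo luminescence readout, normalized to no-enzyme (full inhibition) and uninhibited wells.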
Giardia FBPA inh: Giardia lamblia aldolase inhibition | purified Giardia FBPA | Potency, µM (series often up to 59.6 µM), most hits filed as inhibitors | AID 2451 | 290,000 compounds, 0.71% hits; further: nearly all actives have a fitted effect of over 55% in size
Target sequence (A8B2U2 whole entry, looked up): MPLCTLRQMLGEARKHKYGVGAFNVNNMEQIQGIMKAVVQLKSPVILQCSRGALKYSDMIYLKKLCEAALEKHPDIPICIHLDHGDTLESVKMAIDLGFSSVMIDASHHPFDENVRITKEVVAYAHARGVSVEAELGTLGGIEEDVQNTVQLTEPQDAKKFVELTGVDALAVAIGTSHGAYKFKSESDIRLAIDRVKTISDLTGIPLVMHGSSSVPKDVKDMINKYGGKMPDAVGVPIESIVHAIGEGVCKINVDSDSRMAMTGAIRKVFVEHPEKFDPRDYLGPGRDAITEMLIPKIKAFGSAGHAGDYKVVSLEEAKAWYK
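40 nM FBPA preincubated 10 min at RT with compound (up to 57.5 uM final), then substrate plus GAPDH/TPI/NAD/arsenate coupling and diaphorase/resazurin added. Fluorescence read after 20 min at RT, 525/598 nm.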
Numbers stand for hits; – = inactive; ? = inconclusive; · = no result shown; ! = repeats disagree. Only some compounds are listed: those with a hit (about 0.95% of all), similar ones and a draw of the others. Unless noted, the call rests on the fitted dose curve; in most records, active means well fitted curve in the direction sought with a large enough effect; inconclusive means small, poorly fitted or top-dose-only effect, or another doubt; inactive means no such curve, though single readings can be large; an effect the other way counts as inactive or inconclusive.

SMILES | RE007 growth inh | TbPYK inhibitor | LmPK inh | Giardia FBPA inh
COc1ccc(C(=O)Nc2ccc3c(c2)Cc2ccccc2-3)cc1 | – | – | – | ·
COC(=O)c1ccc(CN(Cc2ccc(OC)c(OC)c2)S(=O)(=O)c2cc(C(=O)Nc3cccc(C)c3)ccc2F)cc1 | · | – | · | ·
CCOC(=O)CN=C1CC(C)(C)CC2=C1Sc1ncnc(N(C)C)c1N2 | – | ? | – | 2.51µM
CCc1ccc(S(=O)(=O)Nc2ccc(O)c3ccccc23)cc1 | · | – | ? | –
O=c1cc(-c2ccccc2)oc2cc(O)c(O)cc12 | · | · | · | –
O=c1c(-c2ccc(O)cc2)coc2cc(O[C@@H]3O[C@H](CO)[C@@H](O)[C@H](O)[C@H]3O)cc(O)c12 | · | · | · | –
O=C(CCN1C(=O)C2C3C=CC(C4CC34)C2C1=O)Oc1cccc2cccnc12 (stereo not given) | 14.1µM | – | – | ?
Nc1c(NC/C=C\COc2cc(CN3CCCCC3)ccn2)c(=O)c1=O | · | – | · | ·
CCc1ccc2oc(-c3ccc(NC(C)=O)cc3)nc2c1 | 5.62µM | – | – | –
CCC1(O)CC2CN(CCc3c([nH]c4ccccc34)[C@@](C(=O)OC)(c3cc4c(cc3OC)N(C=O)[C@H]3[C@](O)(C(=O)OC)[C@H](OC(C)=O)[C@]5(CC)C=CCN6CC[C@]43[C@@H]65)C2)C1 (stereo not given in full) | · | – | · | ·
COc1cccc2c(=O)c3cccc(N)c3[nH]c12 | – | – | – | 1.77µM
Nc1c(C(=O)N2CCOCC2)sc2nc3c(cc12)CCC3 | – | – | 15.8µM | –
CNNC | · | · | · | 11.2µM
Cc1ccc(/C=C/C(=O)Nc2cccnc2)o1 | – | 28.2µM | – | ?
Cc1ccc(CNC(=O)C2CCN(S(=O)(=O)c3cn(C)cn3)CC2)cc1 | · | – | · | ·
O=c1c2cc(F)ccc2sn1-c1ccccc1 | 11.2µM | ? | · | ·
Cc1ccccc1NC(=O)Nc1ccccc1C(N)=O | – | – | – | –
Cc1cc(C(=O)N/N=C/c2ccc3c(c2)OCO3)c(C)o1 | ? | – | 14.1µM | –
COc1cccc(Nc2nc3cc(Cl)c(Cl)cc3nc2-n2nc(C)cc2C)c1 | · | – | · | ·
O=C1C=C(N(CCO)Cc2ccccc2)c2ccccc2C1=O | – | – | – | 0.354µM
O=c1c2ccccc2c(-c2cccc(C(F)(F)F)c2)nn1-c1ccccc1 | – | – | – | –
O=[N+]([O-])C(Br)(CO)CO | · | 10µM | · | ·
Cc1cccc(-n2c(-c3csc(C(C)C)c3)n[nH]c2=S)c1 | – | ? | 10µM | –
CCOC(=O)c1c(C)n(Cc2ccc(F)cc2)c2ccc(O)cc12 | – | ? | 17.8µM | –
COCC1=C2c3ccccc3[C@H](C[N+](=O)[O-])C(C(=O)OC)(C(=O)OC)C[C@@H]2n2c(=O)n(-c3ccccc3)c(=O)n2C1 | · | · | · | –
SMILES | RE007 growth inh | TbPYK inhibitor | LmPK inh | Giardia FBPA inh
Cc1ccc(C)c(Cn2c(=O)n(Cc3ccccc3)c(=O)c3sc4ccccc4c32)c1 | · | – | · | ·
COc1cc(C(=O)OC(COCCC(C)C)CN2CCOCC2)cc(OC)c1OC (stereo not given) | · | – | · | ·
COc1ccc(-n2c(-c3ccc(C)cc3)n[nH]c2=S)cc1 | – | ? | ? | –
C[n+]1cc2c3c(ccc2c2ccc4cc5c(cc4c21)OCO5)OCO3 | · | – | · | 6.29µM!
CC[n+]1c(/C=C/c2ccc(N(C)C)cc2)ccc2ccccc21 | 12.6µM | ? | ? | –
Cn1sc(=O)n(Cc2ccccc2)c1=O | · | · | · | –
CCOCCCNC(=O)C(NC(=O)C1CCC(C)CC1)C(C)C (stereo not given) | · | – | · | ·
O=C1c2cccc3c([N+](=O)[O-])ccc(c23)C(=O)N1c1ccccn1 | 28.2µM | – | – | ·
CN[C@H](CC(C)C)C(=O)N[C@H]1C(=O)N[C@@H](CC(N)=O)C(=O)N[C@H]2C(=O)N[C@H]3C(=O)N[C@H](C(=O)N[C@H](C(=O)O)c4cc(O)cc(O)c4-c4cc3ccc4O)[C@H](O)c3ccc(c(Cl)c3)Oc3cc2cc(c3O[C@@H]2OC(CO)[C@@H](O)[C@H](O)[C@H]2O[C@H]2C[C@](C)(N)[C@H](O)[C@H](C)O2)Oc2ccc(cc2Cl)[C@H]1O (stereo not given in full) | · | – | · | ·
Cc1cc(=O)oc2c(O)c(O)ccc12 | – | – | · | 7.06µM
COC(=O)N=Nc1c(O)[nH]c2ccc(Br)cc12 | – | – | – | –
O=C(NCc1ccco1)c1cc2ccc(O)cc2oc1=O | 35.5µM | ? | 14.1µM | –
COc1cc(-c2n[nH]c(=S)n2-c2ccc(C)cc2)cc(OC)c1OC | – | 8.91µM | – | –
Cc1c(Cl)cccc1NC(=O)Cn1c(=O)cc(C)c2c(C)nn(-c3cccc(F)c3)c21 | · | – | · | ·
Cc1[nH]c2ccccc2c1C(C#N)(C#N)C1C(=O)c2ccccc2C1=O | – | – | – | 9.98µM
Cc1ccc(Nc2c(-c3ccc(C)o3)nc3cnccn23)cc1 | 7.94µM! | – | – | –
Cc1ccc(NC(=O)Cn2c(=O)n(Cc3ccco3)c(=O)c3sc4ccccc4c32)cc1C | · | – | · | ·
COc1ccc(Cn2c(CCC(=O)NCc3ccc(Cl)cc3)nc3cccnc32)cc1 | · | – | · | ·
Oc1cccc(C=NCc2ccccc2)c1O | – | – | – | 7.06µM
CCCCc1oc2ccc(NS(C)(=O)=O)cc2c1C(=O)c1ccc(OCCCN(CCCC)CCCC)cc1 | · | – | · | ·
Cc1ccc(C)c(S(=O)(=O)Nc2cc(SCC(=O)O)c(O)c3ccccc23)c1 | – | 15.8µM | 14.1µM | 2.23µM
O=C(c1ccccc1)c1coc2c1C(=O)c1ccccc1C2=O | ? | – | – | –
NC1=C(Cl)C(=O)c2ccccc2C1=O | 25.1µM | – | · | ·
Oc1[nH]c2ccc(Br)cc2c1N=NC(=S)N1CCOCC1 | – | ? | 22.4µM | ?
c1cncc(-c2nnc(-c3cccnc3)nn2)c1 | 22.4µM | – | – | ?
SMILES | RE007 growth inh | TbPYK inhibitor | LmPK inh | Giardia FBPA inh
CC(/C=N/Nc1nnc(C)c(=O)[nH]1)=C\c1ccccc1 | – | – | – | –
Cc1ccc2nc(-c3cc(NC(=O)COc4ccc(C)c(C)c4)ccc3Cl)oc2c1 | · | – | · | ·
Cc1ccsc1C(=O)N/N=C/c1ccc2c(c1)OCO2 | ? | ? | 11.2µM | –
O=C(O)CSc1cc(NS(=O)(=O)c2cccc([N+](=O)[O-])c2)c2ccccc2c1O | – | ? | 14.1µM | 2.51µM
Cc1cc2c(cc1S(=O)(=O)NCc1ccc(F)cc1)OCC(=O)N2 | · | – | · | ·
Cc1ccc(-c2cc(C(F)F)nc(NCc3cccs3)n2)cc1 | – | – | – | –
Cc1ccccc1NC(=S)NNC(=O)c1cccnc1 | – | 4.47µM | 17.8µM | –
O=C1c2ccccc2C(=O)c2c1cccc2N(CCO)CCO | – | – | – | –
CC(C)(S)C(=O)N[C@H](CS)C(=O)O | · | – | · | ·
COc1ccc2c(C(=S)N(C)CC(=O)O)cccc2c1C(F)(F)F | · | – | · | ·
COc1ccc(OC)c(NC(=O)c2ccccc2N(Cc2ccccc2)S(C)(=O)=O)c1 | – | 12.6µM | – | –
O=C(Nc1ccc(OCc2ccccc2)cc1)c1ccccc1 | – | – | – | –
N=C1CCC(=N)c2c1c(O)c1ccccc1c2O | ? | ? | – | 6.29µM
CCN1CCN(C(c2cccc(OC)c2)c2c(O)cc(C)n(Cc3ccco3)c2=O)CC1 (stereo not given) | · | – | · | ·
Cc1ccc(-c2cc(C(F)F)nc(NCC3CCCO3)n2)cc1 (stereo not given) | 20µM | – | – | –
CCc1ccc(S(=O)(=O)Nc2cc(SCC(=O)O)c(O)c3ccccc23)cc1 | – | ? | ? | 4.46µM
CCOC(=O)C1=C(C)NC2=C(C(=O)CC(C)(C)C2)C1c1cccc(C)n1 (stereo not given) | – | – | – | –
O=c1c(N2CCN(c3ccc(F)cc3)CC2)csc2ccc(F)cc12 | · | – | · | ·
O=c1cc(-c2ccccc2)oc2c(O)c(O)ccc12 | · | · | · | 7.92µM

Screening data (PubChem BioAssay)
